Experimental findings from PubChem BioAssay (NCATS) are described below.

The structures appear in SMILES notation. Records with an inconclusive call do not appear. Values without a mark were called inactive. Calls come from the whole dose curve.

The nature of this test: A High-Content qHTS Against Drug Library for the Identification of Small Molecules that Inhibit DYT1 Early Onset Primary Dystonia-Associated Cell Pathology (AID 1645839). As to conditions: HEK293 Flp-In EGFP-delE TorsinA, punctate imaging, 48 h; series mostly up to 46.1 µM; % pathology change, negative = correction: at the top concentration. A digest of the protocol: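 Readout: %pathology, the punctate EGFP-TorsinA distribution from imaging, as the primary channel and cell count as the toxicity counterscreen. HEK293 Flp-In cells expressing delE TorsinA were induced with tetracycline and treated with compound for 48 h.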
On the technique in general: qHTS replaces the single test concentration by a dilution series.
Turning to `CO/N=C(\C(=O)N[C@@H]1C(=O)N2C(C(=O)O)=C(CSc3nc(=O)c(O)nn3C)CS[C@H]12)c1csc(N)n1`, the “% pathology change, negative = correction” value (shortened to “% pathology change”) is 4.88%.

Consider `NCCNCCNCCNCCN`, for which the % pathology change, negative = correction was 14.9% [at 9.22 µM].

Turning to `NCC(=O)CCC(=O)O`, the “% pathology change” value was 2.68%.

With `O=C(O)COc1nn(Cc2ccccc2)c2ccccc12`, the “% pathology change” value was -19.8%.

`CCOC(=O)[C@H](CCc1ccccc1)N[C@@H](C)C(=O)N1C(=O)N(C)C[C@H]1C(=O)O`: the “% pathology change” value is 2.88%.

For `Cc1ccc2nc(N)[nH]c(=O)c2c1Sc1ccncc1`, the “% pathology change” value was -16.8%.

Take `CC/C=C(\C(=O)N[C@@H]1C(=O)N2C(C(=O)OCOC(=O)C(C)(C)C)=C(COC(N)=O)CS[C@H]12)c1csc(N)n1`: the “% pathology change” value was 8.52%.

In the case of `CN(C)CCCO[C@@H]1[C@H]2OC(C)(C)O[C@H]2O[C@@H]1C(O)CO` (some centres undefined), the “% pathology change” value is 8.01%.

With `O=S(=O)(O)c1cc(I)c(O)c2ncccc12`, the “% pathology change” value is 6.87%.

Turning to `C/C(=C(\CCOP(=O)(O)O)SC(=O)c1ccccc1)N(C=O)Cc1cnc(C)nc1N`, the % pathology change, negative = correction was -4.46% [at 4.63 µM].

For the molecule `Nc1ccc(S(=O)(=O)Nc2nccs2)cc1`, the “% pathology change” value was 10.8%.

In the case of `CC(=O)O[C@@]12CO[C@@H]1C[C@H](O)[C@@]1(C)C(=O)[C@H](O)C3=C(C)[C@@H](OC(=O)[C@H](O)[C@@H](NC(=O)OC(C)(C)C)c4ccccc4)C[C@@](O)([C@@H](OC(=O)c4ccccc4)[C@H]21)C3(C)C`, the “% pathology change” value was -17.6%.

On to `O=C1OC(OC(=O)c2cccnc2Nc2cccc(C(F)(F)F)c2)c2ccccc21` (centres undefined), for which the “% pathology change” value was 0.328%.

In the case of `CCOc1ccc2ccccc2c1C(=O)N[C@@H]1C(=O)N2[C@@H]1SC(C)(C)[C@@H]2C(=O)O`, the “% pathology change” value was 2.68%.

On to `O=c1cc[nH]c(=O)[nH]1`, for which the “% pathology change” value is 0.442%.

For `CC1(C)CO[C@@H](CC(=O)O)CN1`, the “% pathology change” value was 15.2%.

As to `Cc1cccc(C)c1NC(=O)CN(CC(=O)O)CC(=O)O`, the “% pathology change” value was 5.84%.

In the case of `OCC(CO)N[C@H]1C[C@](O)(CO)[C@@H](O)[C@H](O)[C@H]1O`, the “% pathology change” value is 6.09%.

As for `NC(=O)NC(=O)Cc1ccccc1`, the “% pathology change” value was 1.87%.

In the case of `CN1CCOC(c2ccccc2)c2ccccc2C1` (centres undefined), the “% pathology change” value was -14.8%.

In the case of `COc1cc(C(=O)N2CCOCC2)cc(OC)c1OC`, the “% pathology change” value is 14.3%.

Regarding `O=Cc1ccccc1C=O`, the “% pathology change” value was 20.7%.

As to `CC(=O)Oc1ccc(C2(c3ccc(OC(C)=O)cc3)C(=O)Nc3ccccc32)cc1`, the “% pathology change” value was -19.9%.

Consider `CN(N=O)C(=O)N[C@@H]1[C@@H](O)[C@H](O)[C@@H](CO)O[C@@H]1O`, for which the “% pathology change” value is 4.86%.

Regarding `CCCCc1ncc(/C=C(\Cc2cccs2)C(=O)O)n1Cc1ccc(C(=O)O)cc1`, the “% pathology change” value was 9.61%.

For the molecule `Cc1ccc(C(C)C)cc2c(C)ccc1-2`, the “% pathology change” value was -1.87%.

In the case of `Cc1cc2c(cc1S(N)(=O)=O)S(=O)(=O)CCC2`, the “% pathology change” value is 11.3%.

Take `Oc1ccc(C(O)CNCCCCCCNCC(O)c2ccc(O)c(O)c2)cc1O` (centres undefined): the “% pathology change” value is 7.11%.

On to `CC1CC(OC(=O)C(O)c2ccccc2)CC(C)(C)N1C` (centres undefined), for which the “% pathology change” value is -12.5%.

For `Oc1cn2c(n1)Nc1ccc(Cl)c(Cl)c1C2`, the “% pathology change” value is 1.92% [at 19.1 µM].

Turning to `O=c1cc[nH]c(=S)[nH]1`, the “% pathology change” value is 14%.

On to `c1ccc2c(CC3=NCCN3)cccc2c1`, for which the “% pathology change” value was 0.0232%.

`CC1(C)[C@@H]2CC[C@@]1(C)C(=O)C2`: the “% pathology change” value is 22.2%.

Regarding `CC1(C)OC(=O)NC1=O`, the “% pathology change” value was 5.68%.
